# Active and inactive are the calls of the source. Rule for the calls: active = hit-call score of the fitted dose curve at least 0.9, where 1 is the maximum; inactive = score below 0.9.
# Legend:
# Conditions in all cases: mRNA level, 48 h; actives raise or lower the signal
# [1] = read-out: Apolipoprotein A-V (APOA5) gene, APOA5 (gene 116519); experiment: LTEA_HepaRG_APOA5: Life Technologies and Expression Analysis (LTEA) Assay for Apolipoprotein A-V (APOA5) gene using HepaRG (AID 2283474)
# Method in brief: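 APOA5 transcript levels were quantified by qRT-PCR, normalized to three housekeeping genes, after 48 h chemical treatment of HepaRG cells (8 points, 100 uM maximum, half-log steps, 0.5% DMSO). Curves fitted in both directions against vehicle.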
# [2] = read-out: Apoptosis regulator Bcl-2 (Homo sapiens) (UniProt P10415); experiment: LTEA_HepaRG_BCL2: Life Technologies and Expression Analysis (LTEA) Assay for Bcl-2 gene using HepaRG (AID 2283475);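 note: BCL2 transcript by TaqMan qRT-PCR normalised to ACTB GAPDH and POLR2A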
# Method in brief: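 Plated human HepaRG cells are exposed to test chemicals for 48 h across eight concentrations from 100 uM downward in half-log steps (0.5% DMSO). BCL2 expression is then measured by qRT-PCR with housekeeping normalisation and fitted bidirectionally against vehicle.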
# [3] = read-out: Bcl-2 (BID) gene, BID (gene 637); experiment: LTEA_HepaRG_BID: Life Technologies and Expression Analysis (LTEA) Assay for Bcl-2 (BID) gene using HepaRG (AID 2283476)
# Method in brief: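 Cells are plated, cultured 48 h, switched to serum-free induction medium, then dosed 48 h (100 uM top, half-log steps, 0.5% DMSO). RNA is isolated and BID expression read by qRT-PCR.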
# [4] = read-out: Caspase-3 (Homo sapiens) (UniProt P42574); experiment: LTEA_HepaRG_CASP3: Life Technologies and Expression Analysis (LTEA) Assay for cysteine-aspartic acid protease (CASP3) using HepaRG (AID 2283477)
# Method in brief: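 Expression of CASP3 was quantified by TaqMan qRT-PCR against three housekeeping genes (ACTB, GAPDH, POLR2A), bidirectionally versus 0.5% DMSO. HepaRG cultures received compounds in duplicate, top 100 uM with half-log steps, for 48 h in serum-free induction medium.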
# [5] = read-out: Cytochrome P450 (CYP24A1), CYP24A1 (gene 1591); experiment: LTEA_HepaRG_CYP24A1: Life Technologies and Expression Analysis (LTEA) Assay for Cytochrome P450 (CYP24A1) using HepaRG (AID 2283478)
# Method in brief: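 mRNA of CYP24A1 quantified by TaqMan qRT-PCR (ACTB/GAPDH/POLR2A normalization) after 48 h chemical exposure of HepaRG cells, top concentration 100 uM, half-log steps, 0.5% DMSO vehicle, duplicates. Curves fitted bidirectionally against DMSO baseline.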
# [6] = read-out: Cytochrome P450 (CYP1A2), CYP1A2 (gene 1544); experiment: LTEA_HepaRG_CYP1A2: Life Technologies and Expression Analysis (LTEA) Assay for Cytochrome P450 (CYP1A2) using HepaRG (AID 2283479)
# Method in brief: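 CYP1A2 transcript measured by TaqMan qRT-PCR against three housekeeping genes after 48-hour chemical exposure of HepaRG cells. Eight-point half-log series topping at 100 uM in 0.5% DMSO, duplicates; gain or loss fitted relative to vehicle.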
# [7] = read-out: cysteine-aspartic acid protease (CASP8), CASP8 (gene 841); experiment: LTEA_HepaRG_CASP8: Life Technologies and Expression Analysis (LTEA) Assay for cysteine-aspartic acid protease (CASP8) using HepaRG (AID 2283480)
# Method in brief: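 Concentration-response in duplicate up to 100 uM (half-log steps, 0.5% DMSO) on differentiated HepaRG cultures for 48 h. Expression change of CASP8 mRNA is determined by TaqMan qRT-PCR with housekeeping-gene normalization.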
# [8] = read-out: Cytochrome P450 (CYP2B6), CYP2B6 (gene 1555); experiment: LTEA_HepaRG_CYP2B6: Life Technologies and Expression Analysis (LTEA) Assay for Cytochrome P450 (CYP2B6) using HepaRG (AID 2283481)
# Method in brief: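 CYP2B6 transcript level quantified by qRT-PCR against three housekeeping genes, fitted bidirectionally relative to DMSO. HepaRG cultures received chemicals for 48 h, 8-point half-log series from 100 uM in 0.5% DMSO, duplicate wells, serum-free induction medium.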
# [9] = read-out: Cytochrome P450 2C19 (Homo sapiens) (UniProt P33261); experiment: LTEA_HepaRG_CYP2C19: Life Technologies and Expression Analysis (LTEA) Assay for CYP2C19 using HepaRG (AID 2283482)
# Method in brief: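 CYP2C19 transcript levels by qRT-PCR, normalized to three housekeeping genes, in HepaRG cells after 48 h chemical exposure. Eight-point half-log series topping at 100 uM, 0.5% DMSO vehicle. Increases and decreases both fitted against DMSO.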
# [10] = read-out: CYP2C8 (gene 1558); experiment: LTEA_HepaRG_CYP2C8: Life Technologies and Expression Analysis (LTEA) Assay for CYP2C8 using HepaRG (AID 2283483)
# Method in brief: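 This is a transcriptional endpoint in HepaRG cultures: 48 h exposure, highest concentration 100 uM. CYP2C8 mRNA is quantified by TaqMan qRT-PCR.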
# [11] = read-out: CYP2C9 (gene 1559); experiment: LTEA_HepaRG_CYP2C9: Life Technologies and Expression Analysis (LTEA) Assay for CYP2C9 using HepaRG (AID 2283484)
# Method in brief: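 Eight-point concentration-response (highest 100 uM, half-log dilutions) in HepaRG cells for 48 h; CYP2C9 expression by qRT-PCR normalized to ACTB, GAPDH, POLR2A. Bidirectional fit, DMSO baseline.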
# [12] = read-out: CYP2E1 (gene 1571); experiment: LTEA_HepaRG_CYP2E1: Life Technologies and Expression Analysis (LTEA) Assay for CYP2E1 using HepaRG (AID 2283485)
# Method in brief: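 Readout is qRT-PCR of CYP2E1 mRNA, normalized to three housekeeping genes and fitted bidirectionally against 0.5% DMSO. HepaRG cells were dosed 48 h at eight concentrations, highest 100 uM with half-log dilutions.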
# [13] = read-out: CYP4A11 (gene 1579); experiment: LTEA_HepaRG_CYP4A11: Life Technologies and Expression Analysis (LTEA) Assay for CYP4A11 using HepaRG (AID 2283486)
# Method in brief: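 Readout is CYP4A11 transcript level by qRT-PCR, normalized to three housekeeping genes and fitted bidirectionally against 0.5% DMSO. Human HepaRG cells were treated 48 h, in duplicate, with an 8-point half-log series topping at 100 uM.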
# [14] = read-out: Cytochrome P450 3A4 (Homo sapiens) (UniProt P08684); experiment: LTEA_HepaRG_CYP3A4: Life Technologies and Expression Analysis (LTEA) Assay for CYP3A4 using HepaRG (AID 2283487)
# Method in brief: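 HepaRG, 48 h exposure, 8-pt CRC from 100 uM (half-log), 0.5% DMSO, duplicates; serum-free induction medium. Readout: CYP3A4 mRNA, qRT-PCR, ACTB/GAPDH/POLR2A normalization. Bidirectional fit vs DMSO.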
# [15] = read-out: DNA damage-inducible transcript 3 (DDIT3), DDIT3 (gene 1649); experiment: LTEA_HepaRG_DDIT3: Life Technologies and Expression Analysis (LTEA) Assay for DNA damage-inducible transcript 3 (DDIT3) using HepaRG (AID 2283488)
# Method in brief: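 Cells are human HepaRG liver cells treated for 48 h with eight half-log concentrations up to 100 uM in 0.5% DMSO. Transcript levels come from qRT-PCR normalized to three housekeeping genes, with activity fitted in both directions relative to vehicle.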
# [16] = read-out: Pro-epidermal growth factor (Homo sapiens) (UniProt P01133); experiment: LTEA_HepaRG_EGF: Life Technologies and Expression Analysis (LTEA) Assay for Epidermal growth factor (EGF) using HepaRG (AID 2283489)
# Method in brief: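 EGF transcript measured by Fluidigm TaqMan qRT-PCR with three housekeeping genes for normalization, 48 h after dosing HepaRG cultures in duplicate (top 100 uM, half-log steps, 0.5% DMSO vehicle). Gain or loss relative to DMSO fitted.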
# [17] = read-out: Early growth response protein 1 (EGR1) transcription factor, EGR1 (gene 1958); experiment: LTEA_HepaRG_EGR1: Life Technologies and Expression Analysis (LTEA) Assay for Early growth response protein 1 (EGR1) transcription factor using HepaRG (AID 2283490)
# Method in brief: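 EGR1 expression change in human HepaRG after 48 h chemical exposure, assessed by housekeeping-normalized qRT-PCR; concentration-response up to 100 uM, fitted in both directions against DMSO controls.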
# [18] = read-out: Ezrin (EZR), EZR (gene 7430); experiment: LTEA_HepaRG_EZR: Life Technologies and Expression Analysis (LTEA) Assay for Ezrin (EZR) using HepaRG (AID 2283491)
# Method in brief: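 Read-out is EZR transcript level by qRT-PCR, normalized to three housekeeping genes and fitted bidirectionally against the DMSO control. Human HepaRG cells received test chemicals for 48 h at eight half-log concentrations up to 100 uM in 0.5% DMSO.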
# [19] = read-out: Cytochrome P450 3A7 (Homo sapiens) (UniProt P24462); experiment: LTEA_HepaRG_CYP3A7: Life Technologies and Expression Analysis (LTEA) Assay for CYP3A7 using HepaRG (AID 2283492)
# Method in brief: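 CYP3A7 transcript measured by qRT-PCR (ACTB, GAPDH, POLR2A normalization) after 48 h chemical exposure of HepaRG cells in duplicate. Eight half-log concentrations, maximum 100 uM, 0.5% DMSO vehicle; bidirectional curve fitting against DMSO baseline.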
# [20] = read-out: CYP3A5 (gene 1577); experiment: LTEA_HepaRG_CYP3A5: Life Technologies and Expression Analysis (LTEA) Assay for CYP3A5 using HepaRG (AID 2283493)
# Method in brief: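 Human HepaRG hepatic cells receive 48 h chemical treatment at eight concentrations (half-log steps from 100 uM) in 0.5% DMSO. Expression of CYP3A5 is quantified by Fluidigm qRT-PCR and normalized to three reference genes.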
# Chain of Cytochrome P450 3A7 (Homo sapiens) (P24462 whole entry, looked up): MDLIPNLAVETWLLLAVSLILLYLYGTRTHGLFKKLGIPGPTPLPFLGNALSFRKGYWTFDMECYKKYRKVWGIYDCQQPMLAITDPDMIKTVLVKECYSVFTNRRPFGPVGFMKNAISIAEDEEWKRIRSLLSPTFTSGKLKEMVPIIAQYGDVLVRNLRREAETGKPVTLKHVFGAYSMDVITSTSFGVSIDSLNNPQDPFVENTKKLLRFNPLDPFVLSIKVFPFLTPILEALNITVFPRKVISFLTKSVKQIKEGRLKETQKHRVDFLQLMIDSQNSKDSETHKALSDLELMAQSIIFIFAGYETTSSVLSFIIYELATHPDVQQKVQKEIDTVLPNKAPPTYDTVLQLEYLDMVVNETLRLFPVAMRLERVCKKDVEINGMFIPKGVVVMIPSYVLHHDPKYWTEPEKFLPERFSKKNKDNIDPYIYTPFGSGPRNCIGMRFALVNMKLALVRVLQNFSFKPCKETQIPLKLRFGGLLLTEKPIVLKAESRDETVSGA
# Chain of Caspase-3 (Homo sapiens) (P42574 whole entry, looked up): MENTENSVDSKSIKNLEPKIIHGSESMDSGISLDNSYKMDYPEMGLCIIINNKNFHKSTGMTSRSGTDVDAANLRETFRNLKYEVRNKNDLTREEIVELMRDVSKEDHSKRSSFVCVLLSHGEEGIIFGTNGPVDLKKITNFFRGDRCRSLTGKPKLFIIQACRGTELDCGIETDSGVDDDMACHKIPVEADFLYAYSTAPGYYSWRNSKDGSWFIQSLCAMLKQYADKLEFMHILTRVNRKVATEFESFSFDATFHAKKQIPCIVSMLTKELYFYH
# Chain of Cytochrome P450 3A4 (Homo sapiens) (P08684 whole entry, looked up): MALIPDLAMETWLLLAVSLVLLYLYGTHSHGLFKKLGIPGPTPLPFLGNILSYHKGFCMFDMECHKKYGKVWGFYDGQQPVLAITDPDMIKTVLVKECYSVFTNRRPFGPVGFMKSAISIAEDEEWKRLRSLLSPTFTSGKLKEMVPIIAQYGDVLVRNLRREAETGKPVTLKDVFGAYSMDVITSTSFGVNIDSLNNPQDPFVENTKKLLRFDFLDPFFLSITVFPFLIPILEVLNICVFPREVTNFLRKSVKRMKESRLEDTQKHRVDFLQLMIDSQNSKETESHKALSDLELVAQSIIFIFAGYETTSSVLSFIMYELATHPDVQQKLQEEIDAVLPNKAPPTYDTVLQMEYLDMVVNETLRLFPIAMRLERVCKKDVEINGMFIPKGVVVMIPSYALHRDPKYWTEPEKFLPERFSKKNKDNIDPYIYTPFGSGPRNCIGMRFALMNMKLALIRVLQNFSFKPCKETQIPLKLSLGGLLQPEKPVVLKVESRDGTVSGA
# Chain of Apoptosis regulator Bcl-2 (Homo sapiens) (P10415 whole entry, looked up): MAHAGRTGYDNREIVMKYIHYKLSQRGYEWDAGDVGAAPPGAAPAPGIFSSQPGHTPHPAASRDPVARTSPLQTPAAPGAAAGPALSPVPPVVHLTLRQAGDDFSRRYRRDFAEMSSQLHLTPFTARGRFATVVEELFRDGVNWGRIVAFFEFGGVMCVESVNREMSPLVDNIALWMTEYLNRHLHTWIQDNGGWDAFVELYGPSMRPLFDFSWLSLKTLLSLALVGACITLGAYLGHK
# Chain of Cytochrome P450 2C19 (Homo sapiens) (P33261 whole entry, looked up): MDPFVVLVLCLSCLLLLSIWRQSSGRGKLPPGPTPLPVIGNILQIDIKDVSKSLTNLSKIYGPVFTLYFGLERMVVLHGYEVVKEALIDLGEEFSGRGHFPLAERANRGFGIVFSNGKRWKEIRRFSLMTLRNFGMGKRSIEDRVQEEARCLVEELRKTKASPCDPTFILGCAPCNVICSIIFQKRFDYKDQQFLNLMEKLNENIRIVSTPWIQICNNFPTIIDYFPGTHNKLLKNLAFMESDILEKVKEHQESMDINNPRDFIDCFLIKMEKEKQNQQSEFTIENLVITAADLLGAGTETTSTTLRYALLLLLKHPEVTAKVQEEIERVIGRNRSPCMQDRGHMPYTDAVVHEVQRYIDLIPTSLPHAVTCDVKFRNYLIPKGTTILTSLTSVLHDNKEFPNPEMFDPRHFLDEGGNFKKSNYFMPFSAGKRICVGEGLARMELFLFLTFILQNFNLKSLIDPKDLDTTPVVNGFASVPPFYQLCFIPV
smiles,measurement,setting,value
O=C(CCl)c1ccccc1,outcome,[1],inactive
same,outcome,[2],inactive
same,outcome,[3],inactive
same,outcome,[4],inactive
same,outcome,[5],inactive
same,outcome,[6],inactive
same,outcome,[7],inactive
same,AC50,[8],50 µM (active)
same,outcome,[9],inactive
same,outcome,[10],inactive
same,outcome,[11],inactive
same,outcome,[12],inactive
same,outcome,[13],inactive
same,outcome,[14],inactive
same,outcome,[15],inactive
same,outcome,[16],inactive
same,outcome,[17],inactive
same,outcome,[18],inactive
same,outcome,[19],inactive
same,outcome,[20],inactive
